The supplement of paper PMC13380429

System: Vero E6 infected with SARS-CoV-2
Experiment: inhibition of SARS-CoV-2 cytopathic effect; higher = more antiviral protection, active = above 15
Conditions: 48 h

Measured: inhibition of SARS-CoV-2 cytopathic effect

C[C@@H](O)[C@H]1C(=O)N2C(C(=O)O)=C(SCCNC=N)C[C@H]12 [imipenem]
inactive: 1 nM 2.08% | 8.33 nM 10% | 100 nM 9.32% | 833.33 nM 2.66% | 10000 nM 4.17%

Cc1cc(NCCO)nc(-c2ccc(Br)cc2)n1
inactive: 1 nM 1.81% | 8.33 nM -1.79% | 100 nM -0.15% | 833.33 nM 0.73% | 10000 nM -2.57%

CCC1=C[C@@H]2CN3CCc4c([nH]c5ccccc45)[C@@](C(=O)OC)(C2)[C@@H]13 [catharanthine]
inactive: 1 nM 0.42% | 8.33 nM 0.35% | 100 nM 0.47% | 833.33 nM 0.93% | 10000 nM 2.81%

CN1C/C=C/CCOc2cccc(c2)-c2ccnc(n2)Nc2cccc(c2)C1
inactive: 1 nM 5.51% | 8.33 nM 0.11% | 100 nM 0.3% | 833.33 nM -10.7% | 10000 nM -9.98%

CC(C)(Oc1ccc(Cl)cc1)C(=O)N1CSCC1C(=O)O (stereo not given) [timofibrate]
inactive: 1 nM 1.85% | 8.33 nM 4.22% | 100 nM 2.73% | 833.33 nM -9.25% | 10000 nM 3.42%

C[C@@H]1CC(=O)NN=C1c1ccc(NN=C(C#N)C#N)cc1 [levosimendan]
inactive: 1 nM -0.58% | 8.33 nM 0.74% | 100 nM 0.3% | 833.33 nM 1.84% | 10000 nM 1.18%

Cc1cc(N2CCOCC2)cc2[nH]c(-c3c(NC[C@@H](O)c4cccc(Cl)c4)cc[nH]c3=O)nc12
inactive: 1 nM -1.74% | 8.33 nM -0.03% | 100 nM -2.39% | 833.33 nM -2.43% | 10000 nM -13.9%

CC[C@H](C)[C@@H]1NC(=O)[C@H](Cc2ccc(OC)cc2)NC(=O)CCCSC[C@@H](C(=O)N2CCC[C@H]2C(=O)N[C@@H](CC(C)C)C(=O)NCC(N)=O)NC(=O)[C@H](CC(N)=O)NC(=O)[C@H](CCC(N)=O)NC1=O [carbetocin]
inactive: 1 nM -1.89% | 8.33 nM 0.45% | 100 nM -1.53% | 833.33 nM 1.22% | 10000 nM -1.25%

C#CCC(Cc1cnc2nc(N)nc(N)c2n1)c1ccc(C(=O)N[C@@H](CCC(=O)O)C(=O)O)cc1 (stereo not given in full) [pralatrexate]
inactive: 1 nM 1.9% | 8.33 nM -0.71% | 100 nM -3.9% | 833.33 nM -4.99% | 10000 nM -6.91%

Cc1[nH]c(/C=C2\C(=O)Nc3ccc(S(=O)(=O)N(C)c4cccc(Cl)c4)cc32)c(C)c1C(=O)N1CCN(C)CC1
inactive: 1 nM 2.2% | 8.33 nM 0.76% | 100 nM -0.49% | 833.33 nM 0.96% | 10000 nM -1.88%

NCC[C@H](O)C(=O)N[C@@H]1C[C@H](N)[C@@H](O[C@H]2O[C@H](CN)[C@@H](O)[C@H](O)[C@H]2O)[C@H](O)[C@H]1O[C@H]1O[C@H](CO)[C@@H](O)[C@H](N)[C@H]1O [amikacin]
inactive: 1 nM -1.45% | 8.33 nM 0.75% | 100 nM 0.51% | 833.33 nM 2.36% | 10000 nM -0.28%

COc1ccc2cc(C(C)C(=O)Oc3ccc(C(N)=S)cc3)ccc2c1 (stereo not given)
inactive: 1 nM -0.75% | 8.33 nM 0.03% | 100 nM -0.37% | 833.33 nM 0.55% | 10000 nM 4.55%
